# Laboratory results reported in PubChem BioAssay AID493188 (National Center for Advancing Translational Sciences (NCATS), 2011).
# Inconclusive results are not listed. Active and inactive are the calls of the source. Calls come from the whole dose curve; as a rule, active = well fitted inhibition curve with a large enough effect; inconclusive = small, poorly fitted or top-dose-only effect; inactive = flat fitted curve, though single readings scatter.
# Target: Galactokinase (Homo sapiens) (UniProt P51570)
# Experiment: Confirmation Assay for Inhibitors of Human Galactokinase (GALK): SAR round 2
# Excerpt: NIH Molecular Libraries Probe Production Centers Network [MLPCN] NIH Chemical Genomics Center [NCGC] MLPCN Grant: R03 MH085689-01 Assay Submitter (PI): Kent Lai (University of Utah School of Medicine, 50 N Mario Capecchi Drive, Salt Lake City, UT 84132) NCGC Assay Overview Inherited deficiency of galactose-1-phosphate uridyltransferase (GALT) can result in a potentially lethal disorder called Classic Galactosemia (OMIM 230400). Several lines of evidence indicate that an elevated level of galactose-1-phosphate (gal-1-p), the product of galactokinase (GALK), is a major, if not sole, pathogenic mechanism in patients with classic galactosemia. Therefore, finding inhibitors of GALK is a potential novel therapy for this inherent metabolic disease and is the long term goal of this project. Active compounds observed in the qHTS GALK assay (AID: 1868) were cherry picked and re-screened for validation. […]
# NCGC Assay Protocol Summary: Three uL/well of ATP-buffer solution (35 uM ATP, 20mM HEPES pH8.0, 5 mM MgCl2, 60 mM NaCl, 1 mM DTT, 0.01% BSA final concentration) was dispensed into 1536-well, assay plates (Greiner, solid white medium-binding plates) with Aurora Discovery BioRAPTR Flying Reagent Dispenser (FRD; Beckton-Dickenson). […] Luminescence was detected with the ViewLux plate reader (Perkin Elmer, Waltham, MA) after 2 min incubation using a 1 sec exposure time and 2x binning.
# Galactokinase (Homo sapiens), sequence (P51570 whole entry, looked up): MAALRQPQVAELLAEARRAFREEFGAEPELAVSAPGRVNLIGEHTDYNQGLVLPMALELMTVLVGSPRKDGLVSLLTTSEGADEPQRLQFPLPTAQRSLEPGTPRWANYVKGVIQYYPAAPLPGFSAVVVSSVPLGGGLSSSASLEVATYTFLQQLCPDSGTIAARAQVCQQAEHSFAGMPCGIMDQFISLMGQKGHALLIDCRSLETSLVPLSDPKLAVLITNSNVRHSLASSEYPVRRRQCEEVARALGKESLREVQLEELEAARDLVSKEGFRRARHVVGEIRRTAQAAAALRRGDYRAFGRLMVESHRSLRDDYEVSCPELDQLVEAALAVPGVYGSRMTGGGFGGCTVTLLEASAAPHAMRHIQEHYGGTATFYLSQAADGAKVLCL
compound,measurement,value
CC(=O)OCOCC(=O)OCO[P+](=O)C(OCOC(C)=O)c1cc([N+](=O)[O-])ccc1Oc1ccc(Br)cc1 (stereo unspecified),outcome,inactive
